D1 agonist: agonists of human D1 dopamine receptor | HEK293 T-REx D1 cells, calcium flux, agonist mode | 360,000 tested, 1% active | activation, % at 2 µM | P21728; note: 0% is about no effect
Target sequence (P21728 whole entry, looked up): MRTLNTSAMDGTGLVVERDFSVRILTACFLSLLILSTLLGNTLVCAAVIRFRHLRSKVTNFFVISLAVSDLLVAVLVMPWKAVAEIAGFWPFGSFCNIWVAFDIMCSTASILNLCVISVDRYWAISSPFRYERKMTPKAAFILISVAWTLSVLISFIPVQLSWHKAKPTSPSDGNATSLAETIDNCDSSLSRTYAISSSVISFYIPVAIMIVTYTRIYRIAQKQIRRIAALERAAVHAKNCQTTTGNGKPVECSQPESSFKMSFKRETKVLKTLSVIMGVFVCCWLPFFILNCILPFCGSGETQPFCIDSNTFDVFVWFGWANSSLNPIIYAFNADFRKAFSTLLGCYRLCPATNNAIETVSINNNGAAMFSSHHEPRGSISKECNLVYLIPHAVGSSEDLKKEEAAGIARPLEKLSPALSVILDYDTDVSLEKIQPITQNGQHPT
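Agonism was scored from calcium flux recorded over 180 s (1 read/s) after pintool compound addition, following a 10-cycle baseline. Cells were inducible force-coupled HEK293 TREx D1, plated overnight at 30 C and loaded with no-wash calcium dye.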
TRHR agonist: activates the human TRH receptor | P34981 | TRHR cells, calcium flux fluo-8, FDSS agonist mode | activation, % at 2 µM | 360,000 tested, 0.18% active | AID 493084; note: 0% is about no effect
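Read-out: compound-evoked intracellular calcium rise in TRHR cells, fluo-8 dye, kinetic FDSS fluorescence at 1 s/cycle following a 10-cycle baseline. Cells cultured overnight before dye loading (30 min–1.5 h, RT).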
TRHR PAM: TRH receptor (human) allosteric enhancement. P34981. TRHR cells, fluo-8 calcium fluorescence, EC20 TRH enhancement. enhancement, % at 2 µM. 360,000 tested, 0.66% active. AID 493056; in the data active = enhancement above about 30%; note: 0% is about no effect
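TRHR-expressing cells loaded with fluo-8 calcium dye were read kinetically (ex 480/em 530) during compound addition, then stimulated with an EC20 of TRH (10 nM final). Enhancement of the Gq-mediated intracellular calcium response was scored.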
D1 PAM: enhances dopamine response at the human D1 receptor. P21728. HEK293 TREx D1 cells, calcium flux, dopamine EC20 potentiation. potentiation, % at 10 µM. 360,000 tested, 0.036% active; in the data active = potentiation above about 30%; note: 0% is about no effect
D1 antagonist: blocks dopamine activation of the human D1 receptor | 360,000 tested, 3.2% active | AID 504652 | HEK293 TREx D1 cells, calcium flux, dopamine EC80; active compounds read low | P21728 | activity change, negative = inhibition, % at 10 µM; in the data active = activity change below about -30%; note: % is set by controls: 0 for no effect and ±100 for the full control effect
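Kinetic fluorescence of a calcium dye serves as the read-out. D1-expressing Hek293 Trex cells, induced overnight at 30 C, are exposed to compound for 180 s before an EC80 dopamine addition, then read 180 s further.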
An asterisk follows results filed as active; / = no result shown; ! = not active in a repeat. Most compounds without a hit are left out; they make up all but 4.6% or so of the library. Cut-off read from the data, not from the text of the source, unless noted: active = activation above about 30%; inactive = the rest.

SMILES	D1 agonist	TRHR agonist	TRHR PAM	D1 PAM	D1 antagonist
O=C(CSc1nc2ccccc2s1)Nc1ccc2c(c1)oc1ccccc12	5.0	-2.6	2.8	25.6	4.0
CCOc1ccccc1N1CCN(Cc2cccc(OC)c2O)CC1	-2.1	-0.1	-1.3	-10.4	-32.4*
Cc1ccc(NC(=O)C2CCCN(c3nc4ccccc4s3)C2)c(C)c1 (stereo not given)	-0.3	0.2	10.8	-0.2	-3.5
O=C(Nc1ccc2snnc2c1)N1CCSCC1	13.5	0.9	-0.9	-4.8	-2.4
CCC(=O)Nc1ccc2c(c1)C(=O)c1ccccc1C2=O	0.3	-0.1	4.2	-2.8	-2.7
OCCN(CCO)CC(O)Cn1c2ccccc2c2ccccc21 (stereo not given)	3.2	-0.1	6.0	1.4	11.0
O=C(c1nc2n(n1)C(c1ccc(Cl)cc1)C=C(c1ccccc1)N2)N1CCOCC1 (stereo not given)	26.9	32.8*	6.1	2.9	7.1
Cc1ccc(-c2nc3ccccc3o2)cc1NC(=O)Cc1cccs1	2.8	1.7	-11.6	-1.7	-4.2
CC(=O)c1cccc(NS(=O)(=O)c2cccc(S(=O)(=O)c3ccc(Br)cc3)c2)c1	27.4	0.3	1.2	-1.1	-41.1*
COc1ccccc1NC(=O)CCN1C(=O)C2C3CCC(C3)C2C1=O (stereo not given)	1.0	0.5	-1.8	-6.1	-78.4*
Cc1ccc(C(C)NC(=S)NCc2ccc(F)cc2)cc1C (stereo not given)	8.1	0.5	-5.2	-6.5	-30.5*
COc1ccc(S(=O)(=O)N2CCCC(C(=O)O)C2)cc1 (stereo not given)	0.1	0.2	0.7	-1.8	2.1
CCCN(CCC)CCNC(=O)C1CCN(c2nc3ccc(CC)cc3s2)CC1	89.5*	2.3	-5.0	5.8	-30.0*
Cc1nn(C)c(Oc2ccc(Cl)cc2)c1C(=O)O	1.5	0.2	-5.0	-8.4	-33.3*
COc1cccc(NC(CNS(=O)(=O)c2ccc(Cl)cc2)c2ccccc2)c1 (stereo not given)	9.3	-1.4	7.0	-3.0	-34.2*
CN(C)CC/C=C1/c2ccccc2COc2ccccc21	8.6	0.6	-3.1	-3.5	-74.5*
CCCCn1cc(S(=O)(=O)c2ccccc2)c(=O)c2cc(C)ccc21	0.3	-0.7	-3.6	-3.5	0.2
Cc1sc2ncnc(N3CCC(C(=O)NNC(=O)COc4ccccc4Cl)CC3)c2c1C	12.0	-0.1	11.9	-14.2	4.9
COc1cc(-c2nnc(NC(=O)c3ccco3)o2)cc(OC)c1OC	2.4	0.3	4.0	0.1	17.1
COc1ccccc1-n1c(SCC(=O)N(C)C2CCS(=O)(=O)C2)nc2ccccc2c1=O (stereo not given)	1.8	0.3	-0.8	0.1	-13.8
N#CCCN(C(=S)NC(=O)c1cccs1)c1ccccc1F	-0.1	0.5	4.5	-2.1	-18.6
O=C1C(c2ccccc2)C(c2ccccc2)NC(c2ccccc2)C1c1ccccc1 (stereo not given)	1.5	0.5	-1.3	-0.6	-3.2
Cn1c(=O)oc2cc(S(=O)(=O)NC3CCCc4ccccc43)ccc21 (stereo not given)	20.4	0.5	1.4	/	-35.9*
COc1ccc(NC(=O)c2cc3nc(-c4ccc(Cl)c(Cl)c4)cc(C(F)(F)F)n3n2)c(OC)c1	-1.5	-0.4	7.1	0.1	-66.1*
Cc1ccc(NC(=O)C2OCCc3ccccc32)cc1 (stereo not given)	1.7	-1.4	17.6	-6.5	-2.6
SMILES	D1 agonist	TRHR agonist	TRHR PAM	D1 PAM	D1 antagonist
COc1ccc(C2=CC(c3ccc(F)cc3)n3nnnc3N2)cc1 (stereo not given)	-0.3	0.4	-2.5	-6.3	-8.5
Cc1nn(-c2ccccc2)c(C)c1NC(=O)COc1ccc2ccccc2c1	14.9	-0.3	4.8	-2.0	-10.9
COCCOC(=O)C1=C(C)N=C2SCCC(=O)N2C1c1ccc(OCc2ccccc2)c(OC)c1 (stereo not given)	4.1	0.0	3.4	-0.8	4.6
CC1CCc2nc(NC(=O)C3CCCO3)sc2C1 (stereo not given)	0.7	-0.1	-0.9	5.8	7.1
Cc1ccc(N(CCC#N)C(=O)COC(=O)c2ccccc2SCC(=O)N2CCCC2)cc1	-0.4	-0.9	21.7	0.0	29.6
Cc1ccc(CN2CCC(CNC(=O)c3cc4ccc5cccnc5c4[nH]3)CC2)cc1	40.4*	2.9	-4.9	-4.2	8.3
CC(=O)c1cccc(NC(=O)COC(=O)[C@@H](NC(=O)OCc2ccccc2)C(C)C)c1	1.9	0.2	2.3	-8.8	-95.3*
Cc1ccc(C)c(NC(=O)CCCN2C(=O)C(c3ccccc3)Oc3cccnc32)c1 (stereo not given)	5.3	-0.2	53.0*	-3.9	0.0
Cc1ccc(CN(Cc2ccccc2)C(=S)NCC(=O)NCc2cccnc2)o1	-0.4	-0.1	0.7	-3.4	-47.5*
CCN(CC(=O)Nc1c(F)cccc1F)C(=O)/C=C/c1ccc(S(=O)(=O)N2CCCCCC2)cc1	4.7	-1.1	20.1	0.5	0.5
O=C(COC(=O)c1cccc(OC(F)F)c1)NC(=O)NC1CCCCC1	42.5*	-1.1	1.8	-2.9	-11.5
Cc1[nH]c2ccccc2c1C(c1ccccn1)c1c(C)[nH]c2ccccc12	8.8	-0.3	8.7	-6.8	-28.5
CCOC(=O)c1ccc2c(c1)N(Cc1cccc(C(F)(F)F)c1)C(=O)c1ccccc1S2(=O)=O	8.7	0.3	2.7	-1.3	-51.2*
O=C(O)Cc1sc(N/N=C\c2ccncc2)nc1-c1ccccc1	31.2*	23.3	1.3	-7.0	-4.3
COc1ccc([C@H](NC(=O)OC(C)(C)C)C(=O)OC(C)(C)C)cc1	-0.1	0.3	-5.0	-8.0	-47.0*
Oc1ccccc1CNc1cccc2cccnc12	2.5	0.4	-4.9	-3.9	-4.6
CCN1/C(=C/c2ccc3cc(C)ccc3[n+]2CC)Sc2ccccc21	14.5	50.2*	25.3	-8.3	-8.6
CCOc1cc(C(=O)NCCN2C(=O)S/C(=C\c3cccnc3)C2=O)cc(OCC)c1OCC	4.0	-1.3	4.8	-4.7	-48.9*
Cc1n[nH]c(C)c1N1C(=O)c2cccc3c(N4CCCCCC4)ccc(c23)C1=O	280.5*	126.3*	6.0	4.3	-0.1
CC(NC(=O)c1ccc2c(c1)N(Cc1ccc(Cl)cc1)C(=O)c1ccccc1S2=O)c1ccccc1 (stereo not given)	8.2	1.1	-0.8	-5.9	-34.7*
COc1ccc(N2CCN(C(=O)CCS(=O)(=O)c3cc4c(cc3Cl)NC(=O)CO4)CC2)cc1	-2.4	0.3	10.9	-0.8	-64.3*
CCc1cccc(NC(=O)CCS(=O)(=O)c2ccc3c(c2)NC(=O)CO3)c1	1.4	0.6	-1.3	-0.2	6.6
C/C(=N/Nc1ccnc2cc(Cl)ccc12)c1ccc(N)cc1	11.5	-0.8	-3.0	-8.0	-41.9*
COc1cc(/C=C2\COC/C(=C\c3ccc(O)c(OC)c3)C2=O)ccc1O	12.3	1.5	2.9	2.2	-8.7
CC1(C)CC(C(=O)NCCC(c2ccccc2)c2ccco2)CCO1 (stereo not given)	0.3	-0.4	-1.5	-4.0	9.0
